TDP1 cell noCPT – qHTS for Inhibitors of human tyrosyl-DNA phosphodiesterase 1 (TDP1): qHTS in cells in absence of CPT; DT40 Tdp1-/- hTDP1 cells, no CPT, ATP luminescence, 48 h; Potency, µM (doses to about 46.2 µM), hits mostly inhibitors; 420,000 compounds, 15% hits; note: nearly all actives have a fitted effect of over 55% in size
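DT40 Tdp1-/-;hTDP1 cells, no CPT (DMSO vehicle only), 400 cells/well; compounds pin-transferred; ≥48 hr, 37 °C; CellTiter-Glo 30 min RT dark, luminescence read.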
HT1080-NT tox – kills 2HG-producing HT-1080-NT fibrosarcoma cells. 360,000 compounds, 1.6% hits. HT-1080-NT fibrosarcoma viability, CellTiter-Glo ATP luminescence, 48 h. AID 686970. Potency, µM (doses to about 46.1 µM), actives largely listed as cytotoxic;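 note: NT is the 2HG producing partner of a matched IDH1 knockdown line; nearly all actives have a fitted effect of over 55% in size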
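750 cells/well, RPMI + 5% FBS; 2 h settle, compound pin-transfer, 48 h at 37 degrees C. CellTiter-Glo 10 min RT, luminescence. Normalized to DMSO and media-only wells.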
DT40 TDP1 CPT – growth inhibition of DT40 Tdp1-/-;hTDP1 cells with camptothecin (screen for TDP1 inhibitors). chicken DT40 Tdp1-/-;hTDP1 cells + 20 nM CPT, ATP luminescence, 48 h. Potency, µM (titrated, usually from 46.2 µM), most hits filed as inhibitors. 420,000 compounds, 12% hits; note: nearly all actives have a fitted effect of over 55% in size
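Cell growth measured by CellTiter-Glo luminescence after a minimum 48 h, 37 C compound exposure with 20 nM CPT in Tdp1-knockout DT40 cells stably expressing hTDP1, seeded 400/well; qHTS titration format.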
IL-1B inflam inh – inflammasome signaling inhibition, IL-1 beta readout; THP-1 LPS/ATP IL-1B secretion, AlphaLISA, 16 h; hits give low values; activity change, % at 57.5 µM; 360,000 compounds, 4.7% hits; AID 743279; in the data active = activity change below about -50%; inconclusive = mostly about -30% to -49%
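Secreted IL-1B measured by AlphaLISA bead assay after 16 h compound exposure of THP-1 cells; compounds (final up to 57.5 uM) added 1 h before LPS (250 ng/mL) and ATP (1.25 mM) stimulation; lower signal means less secretion.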
HT1080 IDH1KD tx – kills HT-1080 cells with IDH1 knockdown. 360,000 compounds, 2% hits. HT-1080 IDH1 knockdown viability, ATP luminescence, 48 h. AID 686971. Potency, µM (series often up to 46.1 µM), most hits filed as cytotoxic
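HT-1080-IDH1KD cells (IDH1 knocked down), 750/well in RPMI with 5% FBS, treated with compound 48 h at 37 degrees C. Viability by CellTiter-Glo luminescence, normalised to DMSO and no-cell wells; concentration-response curves classed.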
Hits are given with their value; – = inactive; ? = inconclusive; · = no result given; [ ] = remark or other dose. Sampled rows, rich in hits. Any-hit rate of the full collection: about 19%. Unless noted, calls come from the whole dose curve; as a rule, active = well fitted curve in the direction sought with a large enough effect; inconclusive = small, poorly fitted or top-dose-only effect, or another doubt; inactive = no such curve, though single readings can be large; an effect the other way counts as inactive or inconclusive.

SMILES | TDP1 cell noCPT | HT1080-NT tox | DT40 TDP1 CPT | IL-1B inflam inh | HT1080 IDH1KD tx
Cc1cc(C(=O)CN2C(=O)C(=O)N(Cc3ccccc3)C2=O)c(C)n1Cc1ccccc1 | ? | – | ? | – | –
CC(C)(C)OC(=O)NCc1ccc(NC(=O)c2nc[nH]c2C(=O)Nc2cc(Br)ccc2F)cc1 | 13µM | – | 10µM | ? | –
CCN(c1ccc(Cl)cc1)S(=O)(=O)c1nnc(NC(=O)c2ccccc2C)s1 | 15µM | · | 16µM | · | ·
O=C(OCC(=O)N1CCCc2ccccc21)c1c(F)cccc1F | – | – | – | – | –
O=C(Nc1ccccc1)/C(=C1\CCCN1)[N+](=O)[O-] | – | – | – | ? | –
CCOc1ccccc1NC(=O)N1CCc2c(sc3c2CCCC3)C1c1ccccc1 (centres undefined) | 23µM | · | ? | · | ·
COc1cccc(C(NC(=O)C2CCN(CCCOc3ccccc3)CC2)c2ccccn2)c1 (centres undefined) | – | – | ? | – | –
Cc1cccc(C)c1OCC(=O)NCC1(N(C)C)CCCCC1 | – | · | – | · | ·
O=C1C(=O)N(Cc2ccccc2)C(=O)N1CCOc1ccccc1 | ? | – | ? | – | ?
COc1ccccc1-c1nc(SCC(=O)Nc2ccc(C)c(C)c2)n[nH]1 | 23µM | · | 23µM | · | ·
COc1cc(C(=O)N2CCCC(c3cc(C(=O)NCc4ccc(F)cc4)no3)C2)cc(OC)c1C (centres undefined) | ? | – | 23µM | – | ?
CCN(CC)S(=O)(=O)c1ccc(N2CCOCC2)c(NC(=O)Cc2ccccc2F)c1 | 14.6µM | – | – | – | –
COCCn1c(C)cc(O)c(C(c2ccc(F)cc2)N2CCN(c3ccccc3)CC2)c1=O (centres undefined) | – | · | – | · | ·
O=c1c2ccccc2n2nnnc2n1-c1ccccc1 | – | – | – | – | –
CSc1ncc(Cl)c(C(=O)Nc2ccc(S(=O)(=O)Nc3nccc(C)n3)cc2)n1 | 10.3µM | ? | ? | – | ?
CCOc1cc(C2C3=C(CC(C)(C)CC3=O)Nc3n[nH]c(C)c32)ccc1O (centres undefined) | – | – | – | – | –
O=C(Nc1ccc(SC(F)F)cc1)c1ccc2c(=O)n3c(nc2c1)CCC3 | ? | 3.3µM | ? | – | –
CN1N=C(C(F)(F)F)CC1=O | – | – | – | – | –
N#Cc1ccccc1CSCCNC(=O)Cc1c(F)cccc1Cl | – | – | – | – | –
Cc1ccnc(NC(=O)CN(C)S(=O)(=O)c2cccc3nsnc23)c1 | 7.3µM | – | ? | – | –
CC(C)(C)C(=O)Cn1c(=O)n(-c2ccccc2)c(=O)c2c3c(sc21)CCC3 | 18µM | · | 15µM | · | ·
CCN1CCN(C(=O)CCc2nnc3ccc(N4CCN(c5cccc(OC)c5)CC4)nn23)CC1 | – | – | – | – | –
CC(=O)n1cc(N(C(=O)CCl)c2ccccc2)c2ccccc21 | 0.58µM | 2.6µM | 0.65µM | -92 | 2.6µM
F[B-](F)(F)COc1ccccc1 | – | – | – | – | –
O=C(Nc1nnc(C2=COCCO2)o1)c1cccc(C(F)(F)F)c1 | 15µM | – | 26µM | – | –
SMILES | TDP1 cell noCPT | HT1080-NT tox | DT40 TDP1 CPT | IL-1B inflam inh | HT1080 IDH1KD tx
CCCn1c(C(O)c2cccc(OC)c2)nc2ccccc21 (centres undefined) | – | – | – | – | –
COc1ccc(Cn2c(SCC(=O)N3CCN(c4ccc(F)cc4)CC3)nc3ccccc32)cc1 | 21µM | · | 21µM | · | ·
O=Cc1ccc(OC(=O)c2cc(Cl)nc3ccccc23)cc1 | 21µM | – | ? | – | –
O=C(Nc1cccc(Cl)c1)Nc1ccon1 | – | – | ? | – | –
COc1ccccc1NS(=O)(=O)c1cccc(NC(=O)Nc2cccc(Cl)c2)c1 | 21µM | – | 21µM | -65 | ?
O=C(C(=O)N1CCN(c2ccccc2)CC1)c1ccccc1 | – | – | – | – | –
CCOC(=O)C1CCCN(Cc2cn3c(-c4cccc(Br)c4)nnc3s2)C1 (centres undefined) | ? | · | – | · | ·
O=C(NC12CC3CC(CC(C3)C1)C2)c1ccc([N+](=O)[O-])cc1 | – | – | ? | ? | –
CC(C)c1ccc(C(=O)CSc2n[nH]c(-c3ccncc3)n2)cc1 | ? | – | – | – | –
CCN(CC)CCNC(=O)C(=O)Nc1cc2c3c(c1)CCC(=O)N3CCC2 | – | – | – | -62 | –
CCOc1ccc(NS(=O)(=O)c2ccc(C)c(C(=O)NCCCn3ccnc3)c2)cc1 | – | – | – | – | –
Nc1ccn(C2OC(CCl)C(O)C2O)c(=O)n1 (centres undefined) | 3.66µM | – | 2.59µM | – | ?
